Structures can show the parent of a compound that is named as a salt. ± gives the standard deviation of the averaged measurements.
Legend:
[1] = test system: Saccharomyces cerevisiae BY4741 SeMeCo community; experiment: mean cell size (pixel area) (pixels); higher = larger cells; conditions: 10 µM; 24 h; SM minimal medium
In short: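 A fluorescent Saccharomyces cerevisiae BY4741 community carrying four plasmids was used, with each plasmid complementing one auxotrophy and bearing a fluorescent marker. An overnight preculture at OD600 = 1.0 was diluted to OD600 = 0.3, and 70 µl went into 384-well plates acoustically predosed with drug (final 10 µM) in SM medium for 24 h. After paraformaldehyde fixation, cells were imaged by automated confocal microscopy and analysed in Harmony, giving the mean cell pixel area per well. Each value is the average of 3 replicates. Same SeMeCo high-content imaging drug screen: Selleck FDA-approved drugs at 10 µM, 24 h in SM medium, 384-well plates, 3 replicates.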

[2] = test system: Saccharomyces cerevisiae BY4741 SeMeCo community; experiment: z-score of prototroph abundance vs DMSO median; higher = larger share of this subpopulation than in DMSO controls; conditions: 10 µM; 24 h; SM minimal medium; subpopulation (auxotrophy): Prototroph
In short: (§1)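 A Saccharomyces cerevisiae BY4741 community carried four plasmids, each restoring one auxotrophy and encoding a distinct fluorescent protein. It was pre-grown overnight to OD600 1.0, diluted to 0.3, and 70 µl was added to 384-well plates acoustically predosed with library drugs (10 µM final), then grown 24 h in minimal SM medium. Cells were paraformaldehyde-fixed and imaged by automated confocal microscopy, with single-auxotroph fluorescent strains setting thresholds and autofluorescence correction. Each subpopulation's abundance was scored as a z-score against the vehicle-well median.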

[3] = test system: Saccharomyces cerevisiae BY4741 SeMeCo community; experiment: z-score of subpopulation abundance vs DMSO median, subpopulation auxotrophic for L; higher = larger share of this subpopulation than in DMSO controls; conditions: 10 µM; 24 h; SM minimal medium; subpopulation (auxotrophy): L
In short: as §1

[4] = test system: Saccharomyces cerevisiae BY4741 SeMeCo community; experiment: z-score of subpopulation abundance vs DMSO median, subpopulation auxotrophic for U; higher = larger share of this subpopulation than in DMSO controls; conditions: 10 µM; 24 h; SM minimal medium; subpopulation (auxotrophy): U
In short: as §1

[5] = test system: Saccharomyces cerevisiae BY4741 SeMeCo community; experiment: z-score of subpopulation abundance vs DMSO median, subpopulation auxotrophic for H; higher = larger share of this subpopulation than in DMSO controls; conditions: 10 µM; 24 h; SM minimal medium; subpopulation (auxotrophy): H
In short: as §1

[6] = test system: Saccharomyces cerevisiae BY4741 SeMeCo community; experiment: z-score of subpopulation abundance vs DMSO median, subpopulation auxotrophic for LU; higher = larger share of this subpopulation than in DMSO controls; conditions: 10 µM; 24 h; SM minimal medium; subpopulation (auxotrophy): LU
In short: as §1

[7] = test system: Saccharomyces cerevisiae BY4741 SeMeCo community; experiment: z-score of subpopulation abundance vs DMSO median, subpopulation auxotrophic for LM; higher = larger share of this subpopulation than in DMSO controls; conditions: 10 µM; 24 h; SM minimal medium; subpopulation (auxotrophy): LM
In short: as §1

[8] = test system: Saccharomyces cerevisiae BY4741 SeMeCo community; experiment: z-score of subpopulation abundance vs DMSO median, subpopulation auxotrophic for HM; higher = larger share of this subpopulation than in DMSO controls; conditions: 10 µM; 24 h; SM minimal medium; subpopulation (auxotrophy): HM
In short: as §1

[9] = test system: Saccharomyces cerevisiae BY4741 SeMeCo community; experiment: z-score of subpopulation abundance vs DMSO median, subpopulation auxotrophic for UM; higher = larger share of this subpopulation than in DMSO controls; conditions: 10 µM; 24 h; SM minimal medium; subpopulation (auxotrophy): UM
In short: as §1

[10] = test system: Saccharomyces cerevisiae BY4741 SeMeCo community; experiment: z-score of subpopulation abundance vs DMSO median, subpopulation auxotrophic for HL; higher = larger share of this subpopulation than in DMSO controls; conditions: 10 µM; 24 h; SM minimal medium; subpopulation (auxotrophy): HL
In short: as §1

[11] = test system: Saccharomyces cerevisiae BY4741 SeMeCo community; experiment: z-score of subpopulation abundance vs DMSO median, subpopulation auxotrophic for HLU; higher = larger share of this subpopulation than in DMSO controls; conditions: 10 µM; 24 h; SM minimal medium; subpopulation (auxotrophy): HLU
In short: as §1

[12] = test system: Saccharomyces cerevisiae BY4741 SeMeCo community; experiment: z-score of subpopulation abundance vs DMSO median, subpopulation auxotrophic for HLM; higher = larger share of this subpopulation than in DMSO controls; conditions: 10 µM; 24 h; SM minimal medium; subpopulation (auxotrophy): HLM
In short: as §1

[13] = test system: Saccharomyces cerevisiae BY4741 SeMeCo community; experiment: z-score of subpopulation abundance vs DMSO median, subpopulation auxotrophic for HUM; higher = larger share of this subpopulation than in DMSO controls; conditions: 10 µM; 24 h; SM minimal medium; subpopulation (auxotrophy): HUM
In short: as §1

[14] = test system: Saccharomyces cerevisiae BY4741 SeMeCo community; experiment: z-score of subpopulation abundance vs DMSO median, subpopulation auxotrophic for LUM; higher = larger share of this subpopulation than in DMSO controls; conditions: 10 µM; 24 h; SM minimal medium; subpopulation (auxotrophy): LUM
In short: as §1

[15] = test system: Saccharomyces cerevisiae BY4741 SeMeCo community; experiment: z-score of subpopulation abundance vs DMSO median, subpopulation auxotrophic for HLUM; higher = larger share of this subpopulation than in DMSO controls; conditions: 10 µM; 24 h; SM minimal medium; subpopulation (auxotrophy): HLUM
In short: as §1

[16] = test system: Saccharomyces cerevisiae BY4741 SeMeCo community; experiment: z-score of subpopulation abundance vs DMSO median, subpopulation auxotrophic for HU; higher = larger share of this subpopulation than in DMSO controls; conditions: 10 µM; 24 h; SM minimal medium; subpopulation (auxotrophy): HU
In short: as §1

SMILES | mean cell size [1] | z-score of prototroph abundance [2] | z-score of subpopulation abundance [3] | z-score of subpopulation abundance [4] | z-score of subpopulation abundance [5] | z-score of subpopulation abundance [6] | z-score of subpopulation abundance [7] | z-score of subpopulation abundance [8] | z-score of subpopulation abundance [9] | z-score of subpopulation abundance [10] | z-score of subpopulation abundance [11] | z-score of subpopulation abundance [12] | z-score of subpopulation abundance [13] | z-score of subpopulation abundance [14] | z-score of subpopulation abundance [15] | z-score of subpopulation abundance [16]
CO/N=C(\C(=O)N[C@@H]1C(=O)N2C(C(=O)[O-])=C(C[n+]3cccc4c3CCC4)CS[C@H]12)c1csc(N)n1 [Cefpirome sulfate] | 12.5 ± 0.22 | -0.2 | 1.19 | -0.71 | 0.64 | -0.12 | 0.27 | 0.31 | 0.21 | -0.18 | -0.14 | -0.14 | 0 | 0.18 | 0.23 | –
O=C(c1ccccc1)c1ccc2n1CCC2C(=O)O (stereo not drawn) [Ketorolac tromethamine salt] | 12.3 ± 0.19 | 0.48 | 0.3 | -0.92 | 0.35 | -0.75 | -0.1 | -0.41 | -0.28 | – | -0.16 | -0.09 | -0.75 | -0.12 | -0.11 | -0.79
Cc1nnc(SCC2=C(C(=O)O)N3C(=O)[C@@H](NC(=O)Cn4cnnn4)[C@H]3SC2)s1 [Cefazolin Sodium] | 12.24 ± 0.096 | -1.09 | 0 | 0.46 | 1.95 | 1.43 | 0.26 | 0.05 | – | 1.09 | 0.52 | 0.22 | 0.08 | 0.5 | -0.81 | 2.2
CCn1cc(C(=O)O)c(=O)c2cc(F)c(N3CCNCC3)nc21 [Enoxacin] | 12.3 ± 0.26 | 0.22 | 1.22 | -0.4 | -0.39 | 0.6 | 1.61 | – | -0.47 | 0.3 | 0.23 | -0.64 | -0.01 | 0.62 | 0.48 | –
COc1ccccc1OCC(O)CN1CCN(CC(=O)Nc2c(C)cccc2C)CC1 (stereo not drawn) [Ranolazine 2HCl] | 12.35 ± 0.013 | 0.5 | 0.24 | -0.29 | 0.04 | 0.35 | -0.74 | -0.18 | -0.16 | 0.26 | -0.68 | -0.72 | -0.12 | -0.47 | – | -0.09
CCOc1cc(NC(C)=O)ccc1C(=O)OC [Ethopabate] | 12.6 ± 0.26 | -0.33 | 0.35 | -0.35 | -0.59 | 1.2 | – | -0.11 | 0.48 | 0.25 | -0.1 | 0.97 | -0.22 | 0.24 | 2.14 | –
O=C1CC2(CCCC2)CC(=O)N1CCCCN1CCN(c2ncccn2)CC1 [Buspirone HCl] | – | 0.7 | 0.76 | 0.5 | -0.72 | 1.78 | -0.34 | -0.83 | -1.32 | 0 | -0.25 | -0.1 | -0.84 | -0.12 | 0.74 | -0.07
CCCc1nn(C)c2c(=O)[nH]c(-c3cc(S(=O)(=O)N4CCN(C)CC4)ccc3OCC)nc12 [Sildenafil Citrate] | 12.4 ± 0.22 | 0.12 | -0.61 | 0.43 | -0.22 | 0.51 | -0.26 | 0.01 | 0.49 | – | 0.14 | -0.32 | -0.06 | -0.09 | -0.32 | -0.23
Nc1ccc(S(=O)(=O)Nc2nccs2)cc1 [Sulfathiazole] | 12.4 ± 0.21 | 0.17 | -0.12 | 0.9 | – | 0.15 | -0.24 | – | 1.04 | -0.09 | 0.27 | -0.42 | 0.33 | – | -0.19 | -0.39
NC(=O)c1cnccn1 [Pyrazinamide] | 12.6 ± 0.23 | -0.04 | -1.21 | 1.27 | -0.45 | 0.31 | – | -0.55 | 1.23 | -0.42 | -0.7 | -0.57 | 0.08 | -0.08 | -0.48 | -0.29
C#C[C@]1(O)CC[C@H]2[C@@H]3CCC4=CC(=O)CC[C@@H]4[C@H]3C(=C)C[C@@]21CC [Etonogestrel] | 12.4 ± 0.14 | – | -0.43 | 1.19 | 0.15 | 0.5 | -0.7 | -1.24 | – | -0.29 | 0.5 | -0.55 | -0.52 | -0.63 | -0.23 | 0.83
COc1ccc2c3c1O[C@H]1C[C@@H](O)C=C[C@@]31CCN(C)C2 [Galanthamine] | 12.47 ± 0.052 | -1.09 | 0.78 | -0.51 | 0.83 | 0.29 | 0.45 | – | 0.1 | – | 1.67 | 1.04 | 1.27 | 1.02 | 1.34 | 0.48
Oc1ccc(C2CNCCc3c2cc(O)c(O)c3Cl)cc1 (stereo not drawn) [Fenoldopam mesylate] | 12.9 ± 0.26 | – | -1.59 | -1.92 | 0.06 | -1.75 | 2.31 | 1.58 | -1.9 | 0.16 | -0.29 | 0.63 | -0.92 | -1.22 | – | -0.06
C[C@H](NCc1ccc(OCc2cccc(F)c2)cc1)C(N)=O [Safinamide] | 12.47 ± 0.075 | -0.89 | -0.58 | 1.46 | -0.07 | 0.99 | 0.37 | – | 0.6 | 0.15 | 0.72 | 1.35 | -0.17 | 0.42 | 0.95 | 1.16

Reference: the supplement of paper PMC8975748
